Assay [1] addresses Paired box protein Pax-6 (Homo sapiens) (UniProt P26367). Description: ATG_Pax6_CIS: Attagene CIS-FACTORIAL HepG2 Assay for human Paired Box 6 (PAX6) (AID 2282956). Particulars: HepG2 CIS-FACTORIAL PAX6 reporter transcription, RNA readout; actives raise or lower the signal. The essentials: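 HepG2 cells transiently transfected with cis-promoter-driven multiplexed reporter units sensing endogenous transcription factor activity; 24 h chemical exposure. Reporter mRNA quantified by RT-PCR, 6-FAM labelling, HpaI digestion and capillary electrophoresis; bidirectional fit versus DMSO baseline.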

Assay [2] is described as follows: ATG_PXRE_CIS: Attagene CIS-FACTORIAL HepG2 Assay for human Pregnane X Receptor Element (PXRE) (AID 2282957). Conditions: HepG2 Attagene CIS-FACTORIAL PXRE reporter, mRNA; actives raise or lower the signal. In a few lines:
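Transfect HepG2 with MRTUs (cis promoter elements); dose chemical, incubate 24 h; isolate RNA, RT with oligo(dT), PCR, 6-FAM label, HpaI cut, CE. Gain/loss fit vs DMSO.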

A short description of assay [3]: ATG_PPRE_CIS: Attagene CIS-FACTORIAL HepG2 Assay for human Peroxisome Proliferator-activated Response Element (PPRE) (AID 2282958). Conditions: HepG2 PPRE cis-element reporter, Attagene transcription factor profiling; actives raise or lower the signal. In a few lines: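 In this cell-based multiplex, a PPRE cis element drives a reporter sequence in transiently transfected HepG2 cells. Following 24 h treatment, labeled cDNA amplicons are sized and quantified by capillary electrophoresis, with DMSO defining baseline.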

Assay [4] is described as follows: ATG_RORE_CIS: Attagene CIS-FACTORIAL HepG2 Assay for human RAR-related Orphan Receptor Element (RORE) (AID 2282959). Particulars: HepG2 Attagene cis-factorial RORE reporter, mRNA; actives raise or lower the signal. The essentials:
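Endogenous factor activity at a cis response element is read as reporter transcript levels in HepG2 cells, 24 h post-dose. Transcripts are quantified by RT-PCR with capillary electrophoresis, and data fitted in both directions against DMSO.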

Assay [5] has as its target Transcription factor Sp1 (Homo sapiens) (UniProt P08047). The assay can be described thus: ATG_Sp1_CIS: Attagene CIS-FACTORIAL HepG2 Assay for human Specificity Protein 1 (Sp1) (AID 2282961). Conditions: HepG2 Sp1 cis-reporter transcription, actives raise or lower the signal. In a few lines: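 Cells: HepG2, transiently transfected with cis-regulated multiplexed reporters. Exposure: 24 h. Detection: reporter transcripts amplified, fluorescently labeled, restriction-digested and sized by capillary electrophoresis. Analysis: bidirectional fit relative to DMSO.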

A short description of assay [6]: ATG_SREBP_CIS: Attagene CIS-FACTORIAL HepG2 Assay for human Sterol Regulatory Element Binding (SREBP) (AID 2282962). Particulars: HepG2 Attagene cis-factorial SREBP reporter, mRNA; actives raise or lower the signal. The essentials:
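HepG2 cells transiently transfected with multiplexed cis-promoter reporter units sensing endogenous transcription factors; reporter mRNA measured 24 h after dosing by RT-PCR, 6-FAM labeling, HpaI digestion and capillary electrophoresis. Bidirectional fit versus DMSO.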

The target in assay [7] is Signal transducer and activator of transcription 3 (Homo sapiens) (UniProt P40763). Description: ATG_STAT3_CIS: Attagene CIS-FACTORIAL HepG2 Assay for human Signal Transducer and Activator of Transcription 3 (STAT3) (AID 2282963). Particulars: HepG2, Attagene cis-factorial STAT3 reporter transcription; actives raise or lower the signal. In a few lines: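 After a 24 h compound incubation, total RNA from MRTU-transfected HepG2 cells was converted to cDNA and reporter sequences PCR-amplified, labelled and profiled by capillary electrophoresis. Gain and loss of signal were referenced to DMSO.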
Chain of Signal transducer and activator of transcription 3 (Homo sapiens) (P40763 whole entry, looked up): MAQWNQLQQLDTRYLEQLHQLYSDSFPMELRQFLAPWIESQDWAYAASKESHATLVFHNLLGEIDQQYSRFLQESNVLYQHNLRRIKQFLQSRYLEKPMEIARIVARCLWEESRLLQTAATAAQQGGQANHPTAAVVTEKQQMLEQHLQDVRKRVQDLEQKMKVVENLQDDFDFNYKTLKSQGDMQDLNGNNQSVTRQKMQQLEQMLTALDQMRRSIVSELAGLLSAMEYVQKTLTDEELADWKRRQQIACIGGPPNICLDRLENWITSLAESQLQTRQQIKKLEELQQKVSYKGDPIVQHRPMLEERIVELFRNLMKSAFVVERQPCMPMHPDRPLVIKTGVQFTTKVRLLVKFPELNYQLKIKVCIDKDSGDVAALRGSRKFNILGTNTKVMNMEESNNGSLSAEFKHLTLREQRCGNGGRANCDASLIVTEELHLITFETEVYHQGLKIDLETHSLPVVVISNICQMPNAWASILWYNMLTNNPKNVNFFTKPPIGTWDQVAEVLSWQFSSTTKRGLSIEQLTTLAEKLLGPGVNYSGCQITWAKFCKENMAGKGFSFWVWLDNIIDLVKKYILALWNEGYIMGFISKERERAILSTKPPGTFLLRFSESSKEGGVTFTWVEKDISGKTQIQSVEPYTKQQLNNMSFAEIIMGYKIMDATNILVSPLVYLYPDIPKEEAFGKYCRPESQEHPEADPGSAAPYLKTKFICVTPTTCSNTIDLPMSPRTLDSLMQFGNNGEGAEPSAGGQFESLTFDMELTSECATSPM

Assay [8] can be described thus: ATG_TA_CIS: Attagene CIS-FACTORIAL HepG2 Assay for human TA Basal Promoter (AID 2282964). Conditions: HepG2 Attagene CIS-factorial TA basal promoter reporter; actives raise or lower the signal. In a few lines: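 Steps: transfect HepG2 with MRTUs; dose 24 h; isolate RNA, DNase-treat, reverse-transcribe; PCR and FAM-label reporter cDNA; digest with HpaI 2h at 37 C; run capillary electrophoresis. Activity fitted both directions against DMSO.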

Assay [9] is described as follows: ATG_TCF_b_cat_CIS: Attagene CIS-FACTORIAL HepG2 Assay for human T-Cell-Factor with beta-catenin (TCF/b-cat) (AID 2282965). Conditions: HepG2 TCF/beta-catenin cis-reporter transcription, actives raise or lower the signal. The essentials: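 Measured: reporter mRNA in HepG2 transiently transfected with cis-promoter reporter units, 24 h after chemical addition. Fitting was bidirectional, DMSO as negative control.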

Assay [10] in a line: ATG_TAL_CIS: Attagene CIS-FACTORIAL HepG2 Assay for human TAL Basal Promoter (AID 2282966).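 Note: background control endpoint measuring basal TAL promoter reporter mRNA not a specific factor.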 Particulars: HepG2 Attagene cis-factorial TAL promoter reporter; actives raise or lower the signal. The essentials:
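Fluorescence of labelled reporter cDNA fragments, resolved by capillary electrophoresis, gave the readout. Human HepG2 liver cells carried transiently transfected cis-element reporter units and were treated for 24 hours; activity was fitted bidirectionally against DMSO.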

Assay [11] can be described thus: ATG_TGFb_CIS: Attagene CIS-FACTORIAL HepG2 Assay for human Transforming Growth Factor (TGF) (AID 2282967). Conditions: HepG2 Attagene CIS TGFb reporter, mRNA transcription; actives raise or lower the signal. In a few lines: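 Cells were dosed for 24 hours, after which total RNA was reverse-transcribed and reporter sequences amplified, labeled and sized by capillary electrophoresis. Activity was fitted in both directions against DMSO.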

The nature of assay [12]: ATG_VDRE_CIS: Attagene CIS-FACTORIAL HepG2 Assay for human Vitamin D Receptor Element (VDRE) (AID 2282968). Conditions: HepG2 VDRE cis-reporter transcription, actives raise or lower the signal. In a few lines:
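In transiently transfected HepG2 liver cells, gain or loss of reporter mRNA after 24 h exposure is scored relative to DMSO, using fluorescence detection by capillary electrophoresis of RT-PCR products.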

Assay [13] can be described thus: ATG_M_19_TRANS: Attagene TRANS-FACTORIAL HepG2 Assay for M19 Transcription Factor (Internal Marker) (AID 2282974; active = hit-call score of the fitted dose curve at least 0.9, where 1 is the maximum). Conditions: HepG2 Attagene TRANS-FACTORIAL M19 internal marker reporter. In a few lines:
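Reporter mRNA induction was measured in transfected HepG2 cells 24 h after dosing. Endpoint fitted upward relative to DMSO and serves as a background control within the multiplexed TRANS panel.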

Assay [14] in a line: ATG_GAL4_TRANS: Attagene TRANS-FACTORIAL HepG2 Assay for GAL4 (Internal Marker) (AID 2282976; active = hit-call score of the fitted dose curve at least 0.9, where 1 is the maximum). Conditions: HepG2 Attagene TRANS GAL4 internal marker reporter. The essentials:
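First, HepG2 cells were transfected with reporter units under GAL4-UAS control. Next, they were treated with chemical for 24 h. Finally, RNA was reverse-transcribed, PCR-amplified, FAM-labelled and resolved by capillary electrophoresis, with induction scored against DMSO.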

Assay [15] addresses Glucocorticoid receptor (Homo sapiens) (UniProt P04150). Description: ATG_GR_TRANS: Attagene TRANS-FACTORIAL HepG2 Assay for human Glucocorticoid Receptor (GR) (AID 2282978; active = hit-call score of the fitted dose curve at least 0.9, where 1 is the maximum;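 note: activators score as hits since higher reporter transcript over DMSO is fitted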). Particulars: HepG2 Attagene TRANS GR reporter, mRNA transcription. In a few lines: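 Reporter transcript levels, detected by fluorescence after RT-PCR and capillary electrophoresis, served as the endpoint. HepG2 cells bearing transfected GAL4-UAS reporters responsive to NR-GAL4 chimeras were incubated with compound 24 h; DMSO defined baseline.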

Assay [16] in a line: ATG_Sox_CIS: Attagene CIS-FACTORIAL HepG2 Assay for human SRY-box transcription factor (SOX) (AID 2282960). Conditions: HepG2 Attagene cis-factorial SOX reporter, mRNA; actives raise or lower the signal. In a few lines: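 Measures mRNA induction of a SOX1-associated reporter in HepG2 after 24 h dosing. Fluorescently labelled RT-PCR fragments are separated by capillary electrophoresis, and gain or loss relative to DMSO control is fitted.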

For assay [17], the target named is Nuclear receptor subfamily 1 group I member 3 (Homo sapiens) (UniProt Q14994). Description: ATG_CAR_TRANS: Attagene TRANS-FACTORIAL HepG2 Assay for human Constitutive Androstane Receptor (CAR) (AID 2282969; active = hit-call score of the fitted dose curve at least 0.9, where 1 is the maximum;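 note: activators raise reporter mRNA above DMSO so AC50 marks induction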). Conditions: HepG2 Attagene TRANS-FACTORIAL CAR reporter. The essentials: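 Readout is reporter mRNA induction, quantified by fluorescent primer extension and capillary electrophoresis after RT-PCR. Cells were HepG2 transiently carrying chimeric NR-Gal4 constructs with GAL4-UAS reporters, treated for 24 h; activity scored upward from DMSO.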
Chain of Nuclear receptor subfamily 1 group I member 3 (Homo sapiens) (Q14994 whole entry, looked up, the tested form may be a part): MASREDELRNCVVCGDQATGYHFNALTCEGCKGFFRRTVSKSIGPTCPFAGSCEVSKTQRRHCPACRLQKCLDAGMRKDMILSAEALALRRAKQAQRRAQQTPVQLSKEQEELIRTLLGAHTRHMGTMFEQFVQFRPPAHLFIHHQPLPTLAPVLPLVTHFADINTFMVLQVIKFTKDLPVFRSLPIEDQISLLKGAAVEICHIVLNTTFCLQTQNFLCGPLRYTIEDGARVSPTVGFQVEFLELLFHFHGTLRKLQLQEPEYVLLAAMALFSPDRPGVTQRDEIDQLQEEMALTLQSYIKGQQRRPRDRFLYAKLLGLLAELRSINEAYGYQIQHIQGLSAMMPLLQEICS

The target in assay [18] is X-box-binding protein 1 (Homo sapiens) (UniProt P17861). Description: ATG_Xbp1_CIS: Attagene CIS-FACTORIAL HepG2 Assay for human X-box Binding Protein 1 (XBP1) (AID 2282972). Conditions: HepG2 XBP1 cis-element reporter, Attagene multiplex; actives raise or lower the signal. In a few lines:
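HepG2 cells transiently transfected with multiple cis-element reporter units report endogenous TF activity; 24 h exposure, then reporter mRNA measured by RT-PCR, 6-FAM labelling, HpaI digestion and capillary electrophoresis. Bidirectional fitting versus DMSO.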

In assay [19] the target is Estrogen-related receptor gamma (Homo sapiens) (UniProt P62508). The assay can be described thus: ATG_ERRg_TRANS: Attagene TRANS-FACTORIAL HepG2 Assay for human Estrogen-Related Receptor gamma (ERRg) (AID 2282977; active = hit-call score of the fitted dose curve at least 0.9, where 1 is the maximum;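 note: hits increase reporter signal over DMSO so potencies reflect activators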). Conditions: HepG2 Attagene TRANS reporter, ERRg transactivation. The essentials: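 HepG2 cells transiently transfected with multiplexed GAL4-UAS reporter units and chimeric NR-Gal4 constructs were exposed to test chemicals for 24 h. Reporter mRNA was measured by RT-PCR, 6-FAM primer extension, HpaI digestion and capillary electrophoresis; gain-of-signal versus DMSO.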
Chain of Estrogen-related receptor gamma (Homo sapiens) (P62508 whole entry, looked up, the tested form may be a part): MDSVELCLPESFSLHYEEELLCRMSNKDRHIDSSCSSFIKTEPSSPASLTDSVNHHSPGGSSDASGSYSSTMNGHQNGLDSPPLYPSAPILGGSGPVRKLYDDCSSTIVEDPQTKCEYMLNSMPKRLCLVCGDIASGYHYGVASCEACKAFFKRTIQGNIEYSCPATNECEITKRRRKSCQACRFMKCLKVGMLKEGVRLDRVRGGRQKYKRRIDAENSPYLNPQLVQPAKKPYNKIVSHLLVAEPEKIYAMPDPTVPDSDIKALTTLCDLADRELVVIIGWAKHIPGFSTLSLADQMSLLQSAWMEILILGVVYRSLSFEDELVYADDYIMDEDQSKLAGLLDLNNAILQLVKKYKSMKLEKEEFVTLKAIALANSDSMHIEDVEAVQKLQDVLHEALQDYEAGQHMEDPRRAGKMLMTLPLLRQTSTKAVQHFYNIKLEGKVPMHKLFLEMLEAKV

Here are results for four compounds from PubChem BioAssay (EPA / NIEHS).

Records with an inconclusive call do not appear. The source made the active and inactive calls. Rule for the calls, unless noted: active = hit-call score of the fitted dose curve at least 0.9, where 1 is the maximum; inactive = score below 0.9.

Chain of Transcription factor Sp1 (Homo sapiens) (P08047 whole entry, looked up): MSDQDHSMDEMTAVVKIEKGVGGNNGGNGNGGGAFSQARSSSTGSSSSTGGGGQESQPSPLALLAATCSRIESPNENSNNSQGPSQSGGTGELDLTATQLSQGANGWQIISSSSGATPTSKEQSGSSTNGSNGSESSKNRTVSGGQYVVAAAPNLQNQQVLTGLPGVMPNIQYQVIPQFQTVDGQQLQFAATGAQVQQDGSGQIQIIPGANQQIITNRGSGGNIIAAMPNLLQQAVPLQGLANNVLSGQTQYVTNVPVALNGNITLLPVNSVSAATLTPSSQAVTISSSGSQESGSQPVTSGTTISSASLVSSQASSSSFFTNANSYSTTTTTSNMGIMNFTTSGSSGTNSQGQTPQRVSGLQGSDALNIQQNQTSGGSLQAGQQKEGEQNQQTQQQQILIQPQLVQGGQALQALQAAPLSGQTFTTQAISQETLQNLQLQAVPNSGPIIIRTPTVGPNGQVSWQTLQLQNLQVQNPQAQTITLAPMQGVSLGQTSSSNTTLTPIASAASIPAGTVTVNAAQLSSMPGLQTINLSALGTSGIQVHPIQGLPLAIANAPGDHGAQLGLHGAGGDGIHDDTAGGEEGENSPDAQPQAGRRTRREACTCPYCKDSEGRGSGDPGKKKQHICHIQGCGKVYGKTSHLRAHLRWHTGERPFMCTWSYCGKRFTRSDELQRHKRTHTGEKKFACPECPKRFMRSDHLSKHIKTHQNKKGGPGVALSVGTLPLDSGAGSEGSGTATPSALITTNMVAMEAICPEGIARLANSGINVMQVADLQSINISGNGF
Chain of Paired box protein Pax-6 (Homo sapiens) (P26367 whole entry, looked up): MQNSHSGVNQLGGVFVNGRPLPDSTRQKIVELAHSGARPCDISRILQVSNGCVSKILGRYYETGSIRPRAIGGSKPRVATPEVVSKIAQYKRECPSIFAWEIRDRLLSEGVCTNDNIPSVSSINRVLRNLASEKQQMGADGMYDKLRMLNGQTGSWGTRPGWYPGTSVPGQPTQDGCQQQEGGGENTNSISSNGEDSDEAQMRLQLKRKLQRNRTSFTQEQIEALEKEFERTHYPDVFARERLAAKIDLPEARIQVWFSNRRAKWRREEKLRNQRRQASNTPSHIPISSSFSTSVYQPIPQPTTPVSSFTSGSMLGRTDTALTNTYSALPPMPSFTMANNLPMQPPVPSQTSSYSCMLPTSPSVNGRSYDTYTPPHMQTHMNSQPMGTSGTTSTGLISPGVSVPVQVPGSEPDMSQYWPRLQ
Chain of X-box-binding protein 1 (Homo sapiens) (P17861 whole entry, looked up): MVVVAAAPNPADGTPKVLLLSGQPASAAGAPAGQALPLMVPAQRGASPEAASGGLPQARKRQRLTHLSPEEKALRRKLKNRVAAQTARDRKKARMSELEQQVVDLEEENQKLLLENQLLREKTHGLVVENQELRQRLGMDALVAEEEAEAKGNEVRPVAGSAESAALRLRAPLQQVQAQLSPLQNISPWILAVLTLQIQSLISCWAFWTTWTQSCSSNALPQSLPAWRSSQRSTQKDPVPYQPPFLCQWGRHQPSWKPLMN
Chain of Glucocorticoid receptor (Homo sapiens) (P04150 whole entry, looked up, the tested form may be a part): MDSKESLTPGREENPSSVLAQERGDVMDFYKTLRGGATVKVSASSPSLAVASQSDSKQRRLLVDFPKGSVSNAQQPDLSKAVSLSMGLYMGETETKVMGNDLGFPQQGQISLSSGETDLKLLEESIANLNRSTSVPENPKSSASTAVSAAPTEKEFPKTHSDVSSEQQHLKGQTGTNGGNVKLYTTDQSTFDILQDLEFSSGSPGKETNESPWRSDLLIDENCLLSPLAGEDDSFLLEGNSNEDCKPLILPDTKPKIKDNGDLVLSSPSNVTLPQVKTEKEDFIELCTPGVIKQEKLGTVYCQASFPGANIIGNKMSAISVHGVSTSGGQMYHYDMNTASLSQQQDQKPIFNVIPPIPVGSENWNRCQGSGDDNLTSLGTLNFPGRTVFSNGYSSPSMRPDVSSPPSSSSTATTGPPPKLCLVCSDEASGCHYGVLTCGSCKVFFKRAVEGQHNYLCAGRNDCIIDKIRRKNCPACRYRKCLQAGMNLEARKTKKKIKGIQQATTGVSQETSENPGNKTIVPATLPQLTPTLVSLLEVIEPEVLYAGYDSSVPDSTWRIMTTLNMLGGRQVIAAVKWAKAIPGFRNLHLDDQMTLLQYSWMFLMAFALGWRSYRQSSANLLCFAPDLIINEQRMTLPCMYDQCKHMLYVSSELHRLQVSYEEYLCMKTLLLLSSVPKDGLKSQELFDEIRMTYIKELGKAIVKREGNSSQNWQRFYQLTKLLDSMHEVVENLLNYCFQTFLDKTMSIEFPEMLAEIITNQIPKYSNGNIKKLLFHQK

Take `O=C(O)c1cc(N=Nc2ccc(S(=O)(=O)Nc3ccccn3)cc2)ccc1O`: the result in [1], in [2], in [3], in [4], in [5] and in [6] was inactive. Further, the compound was called inactive in [7], in assay [8], in [9], in assay [10], in [11] and in assay [12]. Also, the outcome in assay [13], in [14] and in assay [15] was inactive.

As for `O=C(NS(=O)(=O)/C=C/c1ccccc1)c1ccc(F)cc1Cl`, the outcome in assay [1], in assay [3], in assay [4], in [16], in assay [5] and in assay [6] was inactive. Also, the call in [7], in [8], in assay [9], in assay [10], in assay [11] and in [17] was inactive. Also, the compound was called inactive in assay [18], in [13] and in assay [19]. In [2], the AC50 was 34.9 µM (active).

As to `CCOC(=O)COc1ccc2c(c1)CC(NCC(O)c1cccc(Cl)c1)CC2` (stereo not given), the result in assay [1], in [2], in [3], in assay [4], in assay [5] and in [6] was inactive. For the same compound, the outcome in [7], in assay [8], in [10], in assay [11], in assay [12] and in assay [17] was inactive. For the same compound, the outcome in assay [13] and in assay [19] was inactive. For the same compound, the AC50 in assay [9] was 33 µM (active).

`On1ccccc1=S`: the compound was called inactive in assay [1], in assay [2], in [3], in [4], in [5] and in assay [6]. The compound was classed as inactive in assay [7], in assay [8], in [9], in [10], in [11] and in assay [12]. For the same compound, the compound was classed as inactive in assay [18] and in assay [19].

What is called AC50 is the midpoint of the concentration-response curve, whichever way the signal moves.
